Measured values: PubChem BioAssay AID1259343 (VanderVen Lab, College of Veterinary Medicine, Cornell …, 2017)
The campaign covered roughly 6,200 compounds. About 2,900 (47%) were called active. Rule as the data show it: active = inhibition above about 50%; inactive = the rest. So high a share suggests a set chosen from earlier hits. The list shows a part of the results.

test: Mycobacterium tuberculosis growth inhibition, primary screen (AID 1259343); settings: inhibition: at 10 µM, hits give high values; outcome: 10 uM

SMILES	inhibition
Brc1ccccc1-c1nnc(SCc2nnc(-c3ccco3)o2)o1	-32.1% (inactive)
CN(C)[C@@H]1C(=O)C(C(N)=O)=C(O)[C@@]2(O)C(=O)C3=C(O)c4c(O)cccc4[C@@](C)(O)[C@H]3C[C@@H]12	60.8% (active)
CC(C)CCNC(=O)c1csc(-c2ccccc2)n1	-48.7% (inactive)
Clc1ccc(-c2csc3ncnc(Sc4nnnn4C4CC4)c23)cc1	-14.2% (inactive)
Cc1ccc(NC(=O)NCCc2csc(C(C)C)n2)c(Cl)c1	25.8% (inactive)
Cc1ccc(C(=O)N=c2sccn2Cc2ccc(C(=O)NC(C)c3ccccc3)cc2)cc1 (stereo unspecified)	-8.44% (inactive)
CCC(=O)N(c1nnc(SCC(=O)c2cc(C)n(-c3cc(C)on3)c2C)s1)C1CC1	72.7% (active)
CCCCNC(=S)N1CC2(C)CC1CC(C)(C)C2 (stereo unspecified)	90.3% (active)
Cc1ccccc1C1(O)CCN(C(=O)CCC2CCCC2)C1 (stereo unspecified)	68% (active)
CC1CC1C(=O)Nc1ccccc1N1CCc2ccccc2C1 (stereo unspecified)	81.4% (active)
Cn1c(=O)c2c(S(C)=O)snc2n(C)c1=O (stereo unspecified)	100% (active)
CCCc1cc(=O)[nH]c(-n2nc(C)cc2NC(=O)c2ccccc2[N+](=O)[O-])n1	101% (active)
CN(Cc1cccc(NC(=O)C(C)(C)C)c1)C(=O)C(F)(F)F	4.53% (inactive)
Fc1ccc(C2=NN3C(C2)c2ccccc2OC3c2ccncc2)cc1 (stereo unspecified)	14% (inactive)
Nc1ccc2oc(CCc3ccccc3)nc2c1	33% (inactive)
COc1ccccc1-c1noc2nc(OCc3ccccc3)ccc12	95.3% (active)
O=C(NC1(c2ccccc2)CC1)c1cc(COc2cccc(C(F)(F)F)c2)on1	88.1% (active)
CC(C)c1nc2c(c(=O)c3ccccc3n2C)c(=O)n1-c1ccccc1	-10.5% (inactive)
C1=CC(c2ccc(C=NNc3ccccn3)s2)CC1 (stereo unspecified)	-47.3% (inactive)
COc1ccc(CCc2nnc(CCC(=O)N3CCC(c4ccc(F)cc4)C3)o2)cc1 (stereo unspecified)	15.2% (inactive)
Cc1ccccc1C(C)NS(=O)(=O)c1ccc(Cl)cc1 (stereo unspecified)	17.3% (inactive)
O=C(CN1CCCc2cccc(F)c21)Nc1cccc(F)c1	2.21% (inactive)

SMILES	inhibition
CN(C1CCCCC1)S(=O)(=O)N1CCCC(c2nc(-c3cccc(F)c3)no2)C1 (stereo unspecified)	33.1% (inactive)
COc1ccc(OCc2cc(C(=O)NCc3cccc(F)c3)no2)c(Cl)c1	34.7% (inactive)
O=S(=O)(Nc1ccc(Br)cc1)c1ccc(Cl)s1	95.3% (active)
CC(=O)CCc1ccc(OCCCOc2ccc(Cl)c3cccnc23)cc1	69.7% (active)
CCc1ccc(-c2noc(CSc3nnc(-c4ccc5c(c4)OCO5)o3)n2)cc1	-23.7% (inactive)
Fc1cccc(-c2nc3c(NCc4ccccc4)nccc3[nH]2)c1	58.3% (active)
N#Cc1c(N)sc2c1CCN(c1nccc(C(F)(F)F)n1)C2	-0.04% (inactive)
O=c1cc2c(nn1Cc1ccc(Br)cc1F)CCCC2	-5.6% (inactive)
CCOC(=O)CSc1nnc(CSc2cc(C)nc(N3CCCC3)n2)o1	93.2% (active)
COC(=O)c1ccc(CSc2ncnc3c2nnn3Cc2ccc(F)cc2)o1	3.1% (inactive)
O=C1CCCC2=C1C(c1cccs1)n1ncnc1N2 (stereo unspecified)	-18.9% (inactive)
CCCCCCNC(=O)Nc1ccc(S(=O)(=O)Nc2ccc(CCNC[C@H](O)COc3ccc(O)cc3)cc2)cc1	18.9% (inactive)
COc1ccc(NC(=O)CSc2nnc3ccccn23)c(OC)c1	81.5% (active)
COCCn1c(SC(C)C)nc2ccc(Br)cc2c1=O	-18.7% (inactive)
COCCN=c1scc(-c2ccco2)n1N=Cc1cc(Br)c(O)c(OC)c1	15.7% (inactive)
c1ccc(C2=NN3C(C2)c2ccccc2OC32CCCC2)cc1 (stereo unspecified)	32% (inactive)
Cc1cc(C)[n+]2c(-c3ccccc3)csc2n1	80% (active)
CN(Cc1ccc2ccccc2c1)C(=O)COc1ccccc1F	38.5% (inactive)
Cn1nc(C(=O)Nc2ccc(-c3nccs3)cc2)ccc1=O	85.9% (active)
NCc1ccc(Oc2cccc(Cl)c2Cl)cc1	62.9% (active)
COc1cccc(Nc2nc(C(N)Cc3ccc(F)cc3)cs2)n1 (stereo unspecified)	86.6% (active)
CCCCCCSC1=C(C#N)C2(CCCC2)C(C#N)C(=O)N1 (stereo unspecified)	inactive

SMILES	inhibition
COc1ccc(-c2nc3ccccc3c(=O)o2)cc1[N+](=O)[O-]	83.1% (active)
Cc1cc(N2CC[C@@H](c3ccc4c(c3)OCO4)[C@H](O)C2)nc2cc(F)ccc12	11.3% (inactive)
CCOC(=O)CCCNC(=O)CSc1n[nH]c(-c2ccc(Br)cc2)n1	74.5% (active)
N#Cc1ccc(NC(=O)Nc2ccccc2Br)c2n[nH]nc12	64.4% (active)
CCCC(C)NC(=O)CSc1nnc(-c2ccc(Cl)cc2)o1 (stereo unspecified)	95.8% (active)
O=C(c1ccc(Oc2ccccc2)cc1)C1CCCN(C(=O)c2ccc3nccnc3c2)C1 (stereo unspecified)	56% (active)
O=C(Nc1ccc2ccccc2n1)C1CC2CCC1C2 (stereo unspecified)	45.8% (inactive)
Cn1c(=NN=CC(Cl)=Cc2ccccc2)sc2ccccc21	88.7% (active)
CN(C)c1ccc(/C=C/C(=O)N(C)C2C3CC4CC(C3)CC2C4)cc1 (stereo unspecified)	8.71% (inactive)
COCCCCC(=O)Nc1cc(C(F)(F)F)[nH]n1	78% (active)
CC(C(=O)NCc1ccccc1Cl)n1nnc(-c2ccco2)n1 (stereo unspecified)	56.3% (active)
O=C(CC1SC(=NCc2ccco2)NC1=O)Nc1ccc(OC(F)(F)F)cc1 (stereo unspecified)	21.7% (inactive)
CCOc1cccc(OCCCOc2ccc(Cl)cc2C)c1	82.3% (active)
CC(C)c1nc(CC(=O)N(C)Cc2ccc(C3CC3C)o2)cs1 (stereo unspecified)	83.2% (active)
Cc1ncc(CN2CCCC(C(=O)Nc3cccc(-c4ccc(F)cc4)c3)C2)s1 (stereo unspecified)	61.6% (active)
CCOC(=O)CNC(=O)CSc1ncnc2c1nnn2Cc1ccccc1	-26.6% (inactive)
CC(C)c1cc(C(=O)NC2CCN(c3cccc(F)c3)CC2)n[nH]1	41.4% (inactive)
Cc1ccc(C(=O)Cn2nnc(-c3ccccc3C)n2)c(C)c1	90.1% (active)
Cc1c2cnnc(Sc3ccc(Cl)cc3)c2c(C)n1C	64% (active)
O=C(CC1C[C@@H]2CC[C@H]1C2)N1CCc2c(cnn2-c2ccccn2)C1 (stereo partly specified)	49.8% (inactive)
COc1ccc(N=Cc2cc([N+](=O)[O-])ccc2OC(F)F)cc1	79.9% (active)
CC(C)CC(=O)NCC1CCN(c2ccc(Cl)cc2)C1 (stereo unspecified)	68.8% (active)
